Laboratory results: the supplement of paper PMC8728848
The entries come from a sample that favours the strongest signals as a whole.

How the values were obtained:
Assay in all cases: glycan array binding signal (z-score within array); higher = stronger binding
Details in all cases: glycan notation: IUPAC condensed, linker removed
[1] = target: Gal3S(b1-3)[Fuc(a1-4)]GlcNAc
Method in brief: (§1)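 Glycan array data were curated from 3228 arrays in the Consortium for Functional Glycomics database and kept only where the protein sequence was available. Glycan names were converted to IUPAC-condensed notation, and columns mapping to the same glycan were averaged. The binding signal is a within-array Z-score, averaged across arrays of the same protein sequence at different concentrations or buffers and across linkers. Negative Z-scores can be read as non-binding.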

[2] = target: GalNAc(b1-4)GlcNAc(b1-3)GalNAc(b1-4)GlcNAc
Method in brief: as §1

[3] = target: Glc(a1-4)Glc(a1-4)Glc(a1-4)Glc
Method in brief: as §1

[4] = target: GlcA(b1-6)Gal
Method in brief: as §1

[5] = target: GlcNAc(a1-4)Gal(b1-4)GlcNAc(b1-3)Gal(b1-4)Glc
Method in brief: as §1

[6] = target: GlcNAc(a1-4)Gal(b1-4)GlcNAc(b1-3)Gal(b1-4)[Fuc(a1-3)]GlcNAc(b1-3)Gal(b1-4)[Fuc(a1-3)]GlcNAc
Method in brief: as §1

[7] = target: GlcNAc(b1-2)[GlcNAc(b1-6)]Man(a1-6)[GlcNAc(b1-2)Man(a1-3)]Man(b1-4)GlcNAc(b1-4)[Fuc(a1-6)]GlcNAc
Method in brief: as §1

[8] = target: GlcNAc(b1-3)Gal(b1-4)GlcNAc(b1-3)Gal(b1-4)GlcNAc(b1-2)[GlcNAc(b1-3)Gal(b1-4)GlcNAc(b1-3)Gal(b1-4)GlcNAc(b1-6)]Man(a1-6)[GlcNAc(b1-3)Gal(b1-4)GlcNAc(b1-3)Gal(b1-4)GlcNAc(b1-2)Man(a1-3)]Man(b1-4)GlcNAc(b1-4)[Fuc(a1-6)]GlcNAc
Method in brief: as §1

[9] = target: GlcNAc(b1-3)Gal(b1-4)GlcNAc(b1-6)[GlcNAc(b1-3)Gal(b1-3)]GalNAc
Method in brief: as §1

[10] = target: GlcNAc(b1-6)GalNAc
Method in brief: as §1

[11] = target: Kdn(a2-3)Gal(b1-4)GlcNAc
Method in brief: as §1

[12] = target: Neu5Ac(a2-3)Gal(b1-3)GalNAc(b1-4)[Neu5Ac(a2-8)Neu5Ac(a2-3)]Gal(b1-4)Glc
Method in brief: as §1

[13] = target: Neu5Ac(a2-3)Gal(b1-3)[GlcNAc(b1-6)]GalNAc
Method in brief: as §1

[14] = target: Neu5Ac(a2-3)Gal(b1-4)GlcNAc(b1-2)[Neu5Ac(a2-3)Gal(b1-4)GlcNAc(b1-4)]Man(a1-3)[GlcNAc(b1-4)][Neu5Ac(a2-3)Gal(b1-4)GlcNAc(b1-4)Man(a1-6)]Man(b1-4)GlcNAc(b1-4)GlcNAc
Method in brief: as §1

[15] = target: Neu5Ac(a2-3)Gal(b1-4)GlcNAc(b1-3)Gal(b1-4)GlcNAc(b1-3)Gal(b1-4)GlcNAc(b1-2)Man(a1-3)[Neu5Ac(a2-3)Gal(b1-4)GlcNAc(b1-3)Gal(b1-4)GlcNAc(b1-3)Gal(b1-4)GlcNAc(b1-2)Man(a1-6)]GalNAc
Method in brief: as §1

[16] = target: Neu5Ac(a2-3)Gal(b1-4)GlcNAc(b1-6)GalNAc
Method in brief: as §1

[17] = target: Neu5Ac(a2-3)Gal(b1-4)[Fuc(a1-3)]GlcNAc
Method in brief: as §1

[18] = target: Neu5Ac(a2-3)Gal6S(b1-4)GlcNAc
Method in brief: as §1

[19] = target: Neu5Ac(a2-3)[GalNAc(b1-4)]Gal(b1-4)Glc
Method in brief: as §1

[20] = target: Neu5Ac(a2-6)Gal(b1-4)GlcNAc(b1-2)Man(a1-3)[Man(a1-6)]Man(b1-4)GlcNAc(b1-4)GlcNAc
Method in brief: as §1

[21] = target: Neu5Ac(a2-6)Gal(b1-4)GlcNAc(b1-2)Man(a1-3)[Neu5Ac(a2-3)Gal(b1-4)GlcNAc(b1-2)Man(a1-6)]Man(b1-4)GlcNAc(b1-4)GlcNAc
Method in brief: as §1

[22] = target: Neu5Ac(a2-6)Gal(b1-4)GlcNAc(b1-3)Gal(b1-4)GlcNAc(b1-3)Gal(b1-4)GlcNAc
Method in brief: as §1

[23] = target: Neu5Gc(a2-3)Gal(b1-4)GlcNAc
Method in brief: as §1

B1: GS14009A-pdi-495-27-495 (Parabacteroides distasonis) (protein)
chain: FEEVNTDPDSPTDVPTTNLLAYSLYYTSYRLYDRWFAMDEPMTFCGYASKMTYIDESRYNFRTGVQDTNWEYLYRILNNLKDIEKRATFNETPNMLNVSKVMQVHLMQVATDRWRDVPYTDAAKMTDGILQPKYDKQEDIYPGLLATLKEAADGFADGGSDDLGEGDLLFGGDIEKWQRYCNSMRLRLAMRISEVSPALAKETVEEVMGNPTKYPIMESNDDNAFFWWIGTDPNYYEPMADGYRTRKTEYCAADVIVDHMNTREDPRRSSYFQPTKESVEAGEPKYVGYTIGAKANAVASKYSIWGARFFTDLAGFSPYMRVAEPWFCVAEASMLGWNTGISAEDAYNKAVTYSMEENSVSAEDIADYLANAGKFTNDKKQIYYEEWVAMFKQGMEGWSLYRRTGVPDNLYPAPGRPANYSNHNVPPFRSPYPDKERNLNNANCAPFDAEVVDNLWGKQMWWDTRTGVH
- glycan array binding signal (z-score) [1]: 0.01
- glycan array binding signal (z-score) [2]: -0.71
- glycan array binding signal (z-score) [3]: -0.358
- glycan array binding signal (z-score) [4]: 0.626
- glycan array binding signal (z-score) [5]: -0.147
- glycan array binding signal (z-score) [6]: 1.93
- glycan array binding signal (z-score) [7]: -0.199
- glycan array binding signal (z-score) [8]: 2.44
- glycan array binding signal (z-score) [9]: 0.415
- glycan array binding signal (z-score) [10]: 0.174
- glycan array binding signal (z-score) [11]: -0.615
- glycan array binding signal (z-score) [12]: -0.25
- glycan array binding signal (z-score) [13]: -0.177
- glycan array binding signal (z-score) [14]: 0.12
- glycan array binding signal (z-score) [15]: 1.45
- glycan array binding signal (z-score) [16]: -0.512
- glycan array binding signal (z-score) [17]: -0.201
- glycan array binding signal (z-score) [18]: -0.508
- glycan array binding signal (z-score) [19]: -0.129
- glycan array binding signal (z-score) [20]: -0.647
- glycan array binding signal (z-score) [21]: -0.631
- glycan array binding signal (z-score) [22]: -0.311
- glycan array binding signal (z-score) [23]: -0.276
